Screens from PubChem.
hNpr1 antagonist: antagonists of human natriuretic peptide receptor Npr1; P16066; HEK293 hNpr1 GloSensor cGMP, ANP-stimulated luminescence; Potency, µM (highest dose often 46.3 µM), for inactives: at the top dose activity change, negative = inhibition, most hits filed as inhibitors; hit rate 1.6% among 76,000; AID 1347048; calls by dose curve; also: % is scaled to controls: 0 for no effect and ±100 for the full control effect; nearly all actives have a fitted effect of over 60% in size
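Compound pre-incubated 30 min at room temperature on GloSensor-loaded HEK293 cells stably carrying hNpr1 and the pGS-40F cGMP biosensor. Stimulation uses hNppA at 0.1 nM final; luminescence is taken at baseline and 20 min post-agonist.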
NIH3T3 tox: cytotoxic compounds in NIH 3T3 cells. NIH 3T3 viability, CellTiter-Glo ATP luminescence, 48-72 h. Potency, µM (doses to about 96.7 µM), without a hit: top-dose activity change, negative = cytotoxicity, hits mostly inhibitors. hit rate 4.3% among 94,000. AID 1345082; also: % is scaled to controls: 0 for no effect and ±100 for the full control effect; nearly all actives have a fitted effect of over 55% in size
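NIH 3T3 cells at 400 cells/well received 23 nL of compound by pintool and were incubated 48 or 72 h at 37 °C. Viability was read as ATP-coupled CellTiter-Glo luminescence.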
HEK cytotox: HEK 293 cell cytotoxicity; HEK 293 viability, ATP luminescence (CellTiter-Glo), 48-72 h; Potency, µM (doses to about 115 µM), without a hit: at the top dose activity change, negative = cytotoxicity, usual class: inhibitors; hit rate 6.6% among 94,000; also: % is scaled to controls: 0 for no effect and ±100 for the full control effect; nearly all actives have a fitted effect of over 60% in size
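HEK 293 cells seeded at 250 cells/well were exposed to compound for 48 or 72 hr at 37 degree Celsius. Viability taken as ATP content by CellTiter-Glo luminescence.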
FLuc inh-1: blocks purified firefly luciferase enzyme activity | purified P. pyralis luciferase, luminescence, biochemical | Potency, µM (titrated, usually from 115 µM), hits mostly inhibitors | P08659 | hit rate 2.5% among 76,000; also: % is scaled to controls: 0 for no effect and ±100 for the full control effect; nearly all actives have a fitted effect of over 65% in size
Target sequence (P08659 whole entry, looked up): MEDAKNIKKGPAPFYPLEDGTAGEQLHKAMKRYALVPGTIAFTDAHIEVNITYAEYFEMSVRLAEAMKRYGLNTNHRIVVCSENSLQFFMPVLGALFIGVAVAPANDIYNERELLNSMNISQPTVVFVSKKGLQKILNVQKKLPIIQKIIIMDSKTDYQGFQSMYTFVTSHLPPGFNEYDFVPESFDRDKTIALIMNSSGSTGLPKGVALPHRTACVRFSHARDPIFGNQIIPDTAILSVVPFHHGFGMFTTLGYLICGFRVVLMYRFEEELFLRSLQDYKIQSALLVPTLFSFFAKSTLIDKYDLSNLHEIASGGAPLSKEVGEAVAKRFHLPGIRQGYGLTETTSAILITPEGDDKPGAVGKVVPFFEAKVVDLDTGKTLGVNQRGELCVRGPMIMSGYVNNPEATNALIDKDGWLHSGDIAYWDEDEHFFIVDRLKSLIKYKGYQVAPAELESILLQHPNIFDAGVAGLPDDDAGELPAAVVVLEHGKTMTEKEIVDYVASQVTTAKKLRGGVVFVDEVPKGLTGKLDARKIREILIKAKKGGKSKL
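Purified P. pyralis luciferase (10nM final) in 50mM Tris acetate pH 7.5, 10mM Mg acetate, 0.01% Tween-20, 0.05% BSA with 10uM D-luciferin and 10uM ATP. Compounds titrated qHTS. Luminescence imaged on CCD.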
FLuc SDR -ATP: binders stabilizing firefly luciferase, without ATP; hit rate 7.8% among 1,300; Potency, µM (top dose mostly 32.7 µM), without a hit: at the highest dose activation (signal gain), actives largely listed as activators; Purified FLuc-C-HiBiT, Nano-Glo HiBiT luminescence, no ATP; shares compounds with FLuc inh-1; also: nearly all actives have a fitted effect of over 55% in size
FLuc SDR ATP: firefly luciferase binding stabilization, ATP added; shares compounds with FLuc inh-1; purified FLuc-C-HiBiT + ATP, HiBiT complementation luminescence; Potency, µM (highest dose often 32.7 µM), for inactives: at the top dose activation (gain of signal), hits mostly activators; hit rate 8.7% among 1,300;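 also: signal reports ligand binding via conformational change of the enzyme rather than luciferase catalysis; % of control where 0% means no effect; nearly all actives have a fitted effect of over 55% in size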
FLuc inh-2: firefly luciferase enzyme inhibition; shares compounds with FLuc inh-1; purified FLuc-C-HiBiT enzyme, luciferin luminescence; Potency, µM (titrated, usually from 32.7 µM), for inactives: at the top dose activity change, negative = inhibition, actives largely listed as inhibitors; hit rate 42% among 1,300; AID 1963320; also: % is scaled to controls: 0 for no effect and ±100 for the full control effect; nearly all actives have a fitted effect of over 70% in size
* marks the source's active call; other numbers are inactive results; i = inactive; ? = inconclusive; . = not tested or not shown; [ ] = remark or other dose. The list is not random: actives were taken first. Their share in the collection is about 11%. Unless noted, calls follow the shape of the dose curve; as a rule, active = well fitted curve in the direction sought with a large enough effect; inconclusive = small, poorly fitted or top-dose-only effect, or another doubt; inactive = no such curve, though single readings can be large; an effect the other way counts as inactive or inconclusive. Potency is read from the fitted curve at half-maximal effect.

SMILES | hNpr1 antagonist | NIH3T3 tox | HEK cytotox | FLuc inh-1 | FLuc SDR -ATP | FLuc SDR ATP | FLuc inh-2
Cc1ccc(NC(=O)Nc2cccn3nc(C)nc23)cc1 | -8% | ? | ? | 7.9µM* | ? | 17% | ?
Brc1ccc(-c2cn3cc(Cc4ccccc4)sc3n2)cc1 | . | . | . | . | 22% | 15% | ?
CCCOc1ccccc1C(=O)Nc1ccc(-c2nc3ccc(C)cc3s2)cc1 | . | . | . | . | ? | ? | 6.2µM*
COC[C@@H]1[C@H](C(=O)NCCC(C)C)CCC(=O)N1C | . | -2% | -6% | . | . | . | .
Cc1ccc(C(=O)Nc2cccc(-c3ccc(N4CCN(C)CC4)nn3)c2)cc1C | -22% | 25µM* | ? | 6.3µM* | ? | ? | 3.9µM*
Cc1cc(-c2cc3c(cn2)CN(Cc2cccs2)CCN3)ccn1 | -21%[70.6 µM] | ? | 89µM* | 6.3µM* | 32%[49.3 µM] | ? | 11µM*
COc1ccc(-c2nc3ccccc3s2)cc1NC(=O)COc1ccc(C)cc1 | . | . | . | . | 9% | 6% | -11%
CC(C)C(=O)NC1CCN(Cc2ccc(-c3nc4cccc(Cl)c4s3)cc2)CC1 | . | . | . | . | 13% | 9% | -6%
CSc1ccc(NC(=O)c2ccc3c(c2)N(C)C2CCCN2C3=O)cc1 (centres undefined) | -10% | -18% | ? | 14µM* | 9% | ? | ?
CCC(C(=O)NCCn1ccn2nc(-c3ccc(OC)cc3)cc2c1=O)c1ccccc1 (centres undefined) | -17% | ? | ? | 8.9µM* | 25% | 14% | ?
COc1cccc(C(=O)N2CCC(N3C[C@H](O)C[C@H]3C(=O)N3CCN(c4ccccc4)CC3)CC2)c1 | 1% | -12% | -9% | i | . | . | .
Cc1cc(C)cc(C(=O)NCCn2ccn3nc(-c4ccc(C)cc4C)cc3c2=O)c1 | -22% | ? | ? | 2.8µM* | 22% | 14% | 7µM*
O=C(Nc1cc(F)cc(F)c1)Nc1cccc(-c2ccc(N3CCOCC3)nn2)c1 | 10µM* | ? | 32µM* | 1.3µM* | ? | ? | 3.1µM*
Oc1ccc(Cl)cc1CN1CCOc2c(O)cc(-c3nc4ccccc4s3)cc2C1 | . | . | . | . | 15% | 10% | -3%
CN1CC(=O)N(C2CCCC2)Cc2c1ncnc2N1CCOCC1 | 0%[70.6 µM] | -5%[138 µM] | 3%[172 µM] | i | 12%[49.3 µM] | 8%[49.3 µM] | 2%[49.3 µM]
Cc1ccc(-c2cc3c(=O)n(CCNC(=O)c4ccoc4)ccn3n2)cc1C | -12% | ? | ? | 7.1µM* | 25% | 17% | ?
O=C(c1ccc2c(c1)OCO2)N1CCc2nc(C3CC3)nc(-c3ccc(Cl)cc3)c2C1 | . | -10% | -19% | . | . | . | .
O=C(Nc1cccc(F)c1)Nc1cccc(-c2nnc3n2CCCC3)c1 | -3% | i | -2% | i | . | . | .
CN(C(=O)Nc1ccc(Cl)cc1)C1CCc2ccccc21 (centres undefined) | -11%[70.6 µM] | -28%[138 µM] | ? | i | . | . | .
C[S+](=O)([O-])c1ccc(CC(=O)N2CC(COc3ccccc3)C3(C2)CN(c2ccccc2)C3)cc1 (centres undefined) | 0% | -32% | ? | i | . | . | .
Clc1ccc(-c2cc3c(cn2)CN(Cc2ccncc2)CCN3)cc1 | ? | ? | 89µM* | 2.2µM* | 31%[49.3 µM] | ? | 16µM*
C[C@@H]1C(=O)O[C@H]2[C@H]1CC[C@@]1(C)Cc3sc(NC(=O)COCC(=O)O)nc3[C@@H](C)[C@H]21 | 0%[70.6 µM] | i | i | 13µM* | 4.5µM* | ? | 5.7µM*
O=C(O)c1ccc(-c2noc(-c3cccc(F)c3)n2)cc1 | . | . | . | . | 17% | ? | 5µM*
CC1(COc2cccnc2)COc2ccc(C(=O)NC3CCC(O)CC3)cc2N1 (centres undefined) | -1%[70.6 µM] | ? | ? | i | . | . | .
COc1ccccc1NC(=O)N1CCc2cc(OC)c(OC)cc2C1CNC(=O)c1ccco1 (centres undefined) | -11% | -23% | -36% | i | . | . | .
SMILES | hNpr1 antagonist | NIH3T3 tox | HEK cytotox | FLuc inh-1 | FLuc SDR -ATP | FLuc SDR ATP | FLuc inh-2
Fc1cc(Nc2cnc3ccc(-c4ccccc4)nn23)cc(N2CCOCC2)c1 | -27%[70.6 µM] | 32µM* | 45µM* | 13µM* | 14%[49.3 µM] | 11%[49.3 µM] | ?
COc1ccc(CC(=O)Nc2cnc(-c3ccc(C)cc3)nc2)cc1 | -1% | -7% | -11% | ? | . | . | .
CN1CCOc2nc(-c3ccc(Oc4ccccc4)cc3)ncc2C1=O | 25µM* | ? | ? | 4.5µM* | 21%[49.3 µM] | 19%[49.3 µM] | ?
COc1ccc(-c2cc(C(=O)Nc3ccc(Cl)cc3)c3cnn(C)c3n2)cc1 | . | -19% | -4% | . | . | . | .
O=C(Nc1cccc(-c2ccc(N3CCCC3)nn2)c1)c1c(F)cccc1F | -18% | ? | 40µM* | 7.1µM* | ? | ? | 8.8µM*
CCN1CCCC(c2nc3ccc(F)cc3c(=O)[nH]2)C1 (centres undefined) | -2%[70.6 µM] | -9%[138 µM] | -1%[172 µM] | i | . | . | .
COc1cccc(CNC(=O)Nc2cccc(-c3ccc(N4CCOCC4)nn3)c2)c1 | ? | ? | ? | 1.1µM* | ? | ? | 2.8µM*
OC1(CN2CCCN(c3nc4ccccc4s3)CC2)CNCCOC1 (centres undefined) | 2% | ? | ? | 13µM* | 17% | 14% | -7%
CCOc1cccc2cc(-c3nc(-c4ccccc4C)no3)c(=O)oc12 | . | . | . | . | ? | ? | ?
CCOCCCNC(=O)c1cccc(-c2ccc(OC)nn2)c1 | . | ? | -19%[172 µM] | . | . | . | .
COc1ccc(C(=O)NCCn2cccc2-c2nc(-c3ccccc3)no2)cc1 | ? | -3% | -24% | 2.5µM* | ? | ? | 2.8µM*
Clc1cccc(-n2ncc3c(N4CCCCC4)ncnc32)c1 | . | . | . | . | 6.2µM* | ? | 0.99µM*
CCOc1ccc(NC(=O)CCc2c(C)nc3cc(-c4ccc(Cl)cc4)nn3c2C)cc1 | . | . | . | . | 22% | 0.99µM* | 2.8µM*
COCCN1CCOc2nc(-c3cc(F)cc(OC)c3)ncc2C1=O | ? | 28µM* | -27%[172 µM] | 1.6µM* | ? | ? | 11µM*
Cc1nn(-c2ccccc2)c2c1C(C1CC1)N(CC1CN(C(=O)NC(C)C)C1)C2=O (centres undefined) | . | -29% | ? | . | . | . | .
CCCOC(=O)CSc1ncnc2sc3c(c12)CCC(C)C3 (centres undefined) | . | . | . | . | 16% | 11% | ?
Cc1ccc2nc([C@H]3CCN(Cc4cccs4)C3)[nH]c2c1 | -28%[70.6 µM] | ? | 56µM* | 7.1µM* | 16%[49.3 µM] | 17%[49.3 µM] | ?
CCOC1CCCN(c2ncnc3c2cnn3-c2ccccc2)C1 (centres undefined) | . | . | . | . | 21% | ? | ?
COc1ccc(Cl)cc1-c1ccc2c(c1)C(=O)N1CCN(C(=O)C3CC3)C[C@@H]1C(=O)N2 | 0%[70.6 µM] | ? | ? | i | . | . | .
